Results: paper PMC8384837, “Expanding the binding specificity for RNA recognition by a PUF domain”

Key:
Experiment in all cases: yeast three-hybrid, YBZ-1, SC-Leu-His + 0.5 mM 3-AT, 4 days
Conditions in all cases: tags: N-Gal4 AD-HA kept; label: inside an RPR1-promoter hybrid RNA with tandem MS2 sites; ssRNA
[1] = target: PUM1 PUF domain R3-ASE (Homo sapiens, UniProt Q14671 828-1176, C935A;R936S;Q939E)
How it was run: (§1)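 Sequencing with Illumina followed PCR amplification of the repeat regions from transformants grown four days on SC-Leu (input) or SC-Leu-His + 0.5 mM 3-AT (selection). The transformants were strain YBZ-1 with a LexA–MS2 coat fusion and a HIS3 reporter, carrying Pumilio-1 PUF domain libraries and matching RNA elements. The interaction score is the log change in variant frequency from input to selection, computed in log2 with a pseudocount of 1 for absent variants.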

[2] = target: PUM1 PUF domain R3-WCS (Homo sapiens, UniProt Q14671 828-1176, C935W;R936C;Q939S)
How it was run: as §1

[3] = target: PUM1 PUF domain R8-LRK (Homo sapiens, UniProt Q14671 828-1176, N1122L;Y1123R;Q1126K)
How it was run: as §1

[4] = target: PUM1 PUF domain R4-EYQ (Homo sapiens, UniProt Q14671 828-1176, N971E;H972Y)
How it was run: as §1

[5] = target: PUM1 PUF domain R4-SNV (Homo sapiens, UniProt Q14671 828-1176, N971S;H972N;Q975V)
How it was run: as §1

[6] = target: PUM1 PUF domain R4-NRC (Homo sapiens, UniProt Q14671 828-1176, H972R;Q975C)
How it was run: as §1

[7] = target: PUM1 PUF domain R4-DFI (Homo sapiens, UniProt Q14671 828-1176, N971D;H972F;Q975I)
How it was run: as §1

[8] = target: PUM1 PUF domain R4-TPE (Homo sapiens, UniProt Q14671 828-1176, N971T;H972P;Q975E)
How it was run: as §1

[9] = target: PUM1 PUF domain R7-QSR (Homo sapiens, UniProt Q14671 828-1176, S1079Q;N1080S;E1083R)
How it was run: as §1

[10] = target: PUM1 PUF domain R3-VWC (Homo sapiens, UniProt Q14671 828-1176, C935V;R936W;Q939C)
How it was run: as §1

“GGCUAGAACUAGUGGAUCCCCCGGCGCCCGGCGGCUCGAGCCCGGGUAAGUGUAAGUAGUCUGCAUGCCGCCGGGCGCCAUGCCUGCAGGUCGACUCUAGAAAACAUG” was tested, and the binding signal [1] was 4.6 log2 enrichment (interaction score) and the binding signal [2] was 2.96 log2 enrichment (interaction score).

“GGCUAGAACUAGUGGAUCCCCCGGCGCCCGGCGGCUCGAGCCCGGGUAAGUGUAAAUAGUCUGCAUGCCGCCGGGCGCCAUGCCUGCAGGUCGACUCUAGAAAACAUG” was tested, and the binding signal [3] was 1.28 log2 enrichment (interaction score), the binding signal [4] was 1.61 log2 enrichment (interaction score) and the binding signal [5] was 1.05 log2 enrichment (interaction score). The binding signal [6] was 3.78 log2 enrichment (interaction score).

For “GGCUAGAACUAGUGGAUCCCCCGGCGCCCGGCGGCUCGAGCCCGGGUAAGUGUACAUAGUCUGCAUGCCGCCGGGCGCCAUGCCUGCAGGUCGACUCUAGAAAACAUG”, the binding signal [7] was 3.24 log2 enrichment (interaction score), the binding signal [4] was 3.27 log2 enrichment (interaction score) and the binding signal [5] was 3.34 log2 enrichment (interaction score).

For “GGCUAGAACUAGUGGAUCCCCCGGCGCCCGGCGGCUCGAGCCCGGGUAAGCGUAAAUAGUCUGCAUGCCGCCGGGCGCCAUGCCUGCAGGUCGACUCUAGAAAACAUG”, the binding signal [3] was 2.19 log2 enrichment (interaction score).

“GGCUAGAACUAGUGGAUCCCCCGGCGCCCGGCGGCUCGAGCCCGGGUAAGUGUAUAUAGUCUGCAUGCCGCCGGGCGCCAUGCCUGCAGGUCGACUCUAGAAAACAUG” was tested, and the binding signal [8] was 3.03 log2 enrichment (interaction score) and the binding signal [5] was 3.72 log2 enrichment (interaction score).

“GGCUAGAACUAGUGGAUCCCCCGGCGCCCGGCGGCUCGAGCCCGGGUAAGUUUAAAUAGUCUGCAUGCCGCCGGGCGCCAUGCCUGCAGGUCGACUCUAGAAAACAUG” was tested, and the binding signal [9] was 3.84 log2 enrichment (interaction score).

In the case of “GGCUAGAACUAGUGGAUCCCCCGGCGCCCGGCGGCUCGAGCCCGGGUAAGUGUAAUUAGUCUGCAUGCCGCCGGGCGCCAUGCCUGCAGGUCGACUCUAGAAAACAUG”, the binding signal [10] is reported as 3.83 log2 enrichment (interaction score) and the binding signal [2] is reported as 1.01 log2 enrichment (interaction score).
